KAT2A inh: inhibitors of human GCN5L2 histone acetyltransferase; Potency, µM (titrated, usually from 58.9 µM), actives largely listed as inhibitors; GCN5L2 HAT assay, ThioGlo1 CoA-SH fluorescence; actives 0.21% (n = 390,000); Q92830
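ThioGlo1-coupled HAT assay: 20nM GCN5L2, 70uM acetyl-CoA, 75uM H3(1-25) peptide, pH 7.5. Fluorescence read at 340/540nm at start and after 20 min at room temperature.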
VDR inhibitor: vitamin D3 receptor (human) inhibition; P11473; VDR-SRC2-3 peptide fluorescence polarization, 2 h; Potency, µM, hits mostly inhibitors; actives 0.93% (n = 400,000); AID 504847
Target sequence (P11473 whole entry, looked up): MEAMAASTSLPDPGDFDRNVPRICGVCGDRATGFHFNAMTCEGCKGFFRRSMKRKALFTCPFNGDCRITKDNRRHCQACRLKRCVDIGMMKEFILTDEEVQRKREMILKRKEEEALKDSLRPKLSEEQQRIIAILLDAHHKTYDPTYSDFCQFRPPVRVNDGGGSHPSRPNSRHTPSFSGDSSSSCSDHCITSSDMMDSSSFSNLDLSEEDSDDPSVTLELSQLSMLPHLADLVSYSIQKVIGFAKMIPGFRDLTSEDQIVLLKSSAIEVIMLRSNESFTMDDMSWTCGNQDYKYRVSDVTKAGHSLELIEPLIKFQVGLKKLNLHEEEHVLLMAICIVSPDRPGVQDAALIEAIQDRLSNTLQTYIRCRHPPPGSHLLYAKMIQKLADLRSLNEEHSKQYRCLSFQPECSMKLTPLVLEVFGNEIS
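Compounds are added to VDR with labelled SRC2-3 coactivator peptide and held 2 h at room temperature. Inhibition of the VDR–peptide interaction is then read as a change in fluorescence polarization.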
DT40 TDP1 no CPT: qHTS for Inhibitors of human tyrosyl-DNA phosphodiesterase 1 (TDP1): qHTS in cells in absence of CPT | DT40 Tdp1-/- hTDP1 cells, no CPT, ATP luminescence, 48 h | Potency, µM (series often up to 46.2 µM), actives largely listed as inhibitors | actives 15% (n = 420,000); also: nearly all actives have a fitted effect of over 55% in size
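Chicken DT40 Tdp1-/- cells stably complemented with human TDP1 were seeded at 400 cells/well with DMSO in place of 20 nM camptothecin. After compound pinning, cells grew at least 48 hr at 37 °C; viability read by CellTiter-Glo luminescence.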
PLK1 PBD block: inhibitors of human PLK1 polo-box domain binding; P53350; Plk1 PBD binding of FITC phosphopeptide, fluorescence polarization; Potency, µM, hits mostly inhibitors; actives 2.8% (n = 360,000); AID 720504; also: series mostly up to about 57 µM; nearly all actives have a fitted effect of over 65% in size
DT40 TDP1 CPT: growth inhibition of DT40 Tdp1-/-;hTDP1 cells with camptothecin (screen for TDP1 inhibitors). AID 686979. Potency, µM (top dose mostly 46.2 µM), hits mostly inhibitors. chicken DT40 Tdp1-/-;hTDP1 cells + 20 nM CPT, ATP luminescence, 48 h. actives 12% (n = 420,000); also: nearly all actives have a fitted effect of over 55% in size
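Chicken DT40 Tdp1-/- cells stably complemented with human TDP1 were seeded at 400 cells/well in medium containing 20 nM camptothecin, exposed to pin-transferred compounds, and grown at 37 °C for at least 48 hr. Viability was read as ATP luminescence.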
TDP1 block: inhibitors of human tyrosyl-DNA phosphodiesterase TDP1; Q9NUW8; recombinant TDP1, AlphaScreen DNA substrate cleavage; Potency, µM (highest dose often 130 µM), actives largely listed as inhibitors; actives 0.28% (n = 350,000); also: nearly all actives have a fitted effect of over 40% in size
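Recombinant human Tdp1 (E. coli-expressed, 1 nM final) preincubated with compounds 15 min at room temperature, then 5'-biotin/3'-phosphotyrosine-FITC DNA substrate (15 nM final) added for 5 min. AlphaScreen beads (10 ug/ml final) added 10 min; cleavage lowers signal.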
Numbers stand for hits; i = inactive; ? = inconclusive; nt = no result shown; [ ] = dose if it differs, or a comment. Only some compounds are listed: those with a hit (about 18% of all), similar ones and a draw of the others. Calls follow the shape of the dose curve; as a rule, active = well fitted curve in the direction sought with a large enough effect; inconclusive = small, poorly fitted or top-dose-only effect, or another doubt; inactive = no such curve, though single readings can be large; an effect the other way counts as inactive or inconclusive.

SMILES	KAT2A inh	VDR inhibitor	DT40 TDP1 no CPT	PLK1 PBD block	DT40 TDP1 CPT	TDP1 block
O=C(c1cc(-c2cccc(Cl)c2)on1)N1CCCCC1	i	i	i	nt	i	i
COc1cccc(C(=O)N2CCN(C(=O)COc3ccc4ccccc4c3)CC2)c1	i	i	?	i	i	nt
O=C(CCc1nc2ccccc2c(=O)[nH]1)N1CCN(S(=O)(=O)c2ccc(F)cc2)CC1	i	i	i	i	?	i
COc1cccc(Cn2c(=O)c(-c3cc(F)cc(F)c3)nc3cnc(N4CCOCC4)nc32)c1	i	i	i	nt	i	nt
Cc1c(Cl)cccc1NC(=O)[C@@H](NC(=O)c1ccccc1Cl)C(C)C	i	i	?	i	i	i
CN1C(=O)/C(=C\c2cccc(OCc3ccccc3)c2)SC1=S	i	i	i	i	i	nt
C[C@@H](NC(=O)[C@@H]1CCCN1C(=O)[C@@H]1CCCN1C(=O)c1cccc(Cl)c1)c1ccccc1	nt	nt	i	i	i	nt
COc1cc(NC(=O)N(Cc2ccco2)C2CCN(C(C)=O)CC2)cc(OC)c1OC	i	i	i	nt	i	i
Nc1nc2c(c(=O)[nH]1)N(C=O)C(CNc1ccc(C(=O)N[C@@H](CCC(=O)O)C(=O)O)cc1)CN2 (stereo not given in full)	nt	nt	i	nt	i	nt
O=S(=O)(/C=C/c1ccccc1)NCc1ccccc1Cl	i	i	i	i	i	i
Cc1ccc(-n2c(C)cc(/C([O-])=C(/C(=S)Nc3ccc(F)c(Cl)c3)[n+]3ccccc3)c2C)cc1	i	i	23µM	i	23µM	i
COc1ccc(-c2nc(CN3CCC(C(=O)NCCc4ccccc4)CC3)c(C)o2)cc1OC	i	i	?	nt	i	i
C=CCc1ccc(OCCOCCOc2cccc3cccnc23)c(OC)c1	i	i	29µM	i	?	i
CC[n+]1c(/C=C2\Sc3ccccc3N2C)ccc2cccc(C)c21	i	i	0.517µM	i	0.517µM	i
COc1ccc(C(C(=O)NC2CCCCC2)N(C(=O)CCl)c2cccc(Cl)c2)cc1 (stereo not given)	i	i	1.8µM	i	2.3µM	i
NC(=O)C(=O)N/N=C/c1cccc(C(F)(F)F)c1	i	i	i	i	i	i
Cc1ccc(S(=O)(=O)c2nc(-c3cccc(C)c3)oc2N2CCCCC2)cc1	i	i	23.1µM	nt	?	i[12.3 µM]
COc1cc2c(cc1OC)/C(=C/C(=O)c1cccc([N+](=O)[O-])c1)NCC2	?	i	?	?	?	nt
Cc1ccc(/C=C/C(=O)c2ccc(C)cc2)cc1	i	?	?	i	i	i
COc1ccc(OC)c(/C=C/c2ccc3cccc(O)c3n2)c1	i	nt	nt	nt	nt	nt
Cc1nn(Cc2cccc(F)c2)c(C)c1NC(=O)c1c(Cl)cnn1C	i	i	?	i	i	i
O=C(CCNS(=O)(=O)c1ccc2c(c1)CCCC(=O)N2)Nc1cccc(Cl)c1	i	i	nt	nt	nt	i
Fc1ccc(/C=N/n2cnn(Cc3ccccc3Cl)c2=S)cc1	i	?	i	24µM	i	i
Cc1nc2c(nc1C)C(=O)c1ccccc1C2=O	nt	i	4.61µM	i	3.66µM	nt
COc1ccc(C(C)(O)c2nc(-c3cccc(C(F)(F)F)c3)cs2)cc1 (stereo not given)	nt	nt	18µM	i	26µM	nt
SMILES	KAT2A inh	VDR inhibitor	DT40 TDP1 no CPT	PLK1 PBD block	DT40 TDP1 CPT	TDP1 block
CC(C)(C)OC(=O)N1CCC(c2c(C(=O)NCc3cccs3)cnn2-c2cccc(F)c2)CC1	i	i	16µM	nt	?	i
CC1CN(c2ccc([N+](=O)[O-])nc2)CC(C)O1 (stereo not given)	i	i	i	i	i	i
Cc1cccc(CNC(=O)c2cc3cc(S(=O)(=O)N4CCCCC4)ccc3n2C)c1	i	i	18.4µM	nt	?	i
O=C(Nc1ccc(Br)cc1)c1cccc(C(=O)Nc2ccc(Br)cc2)c1	i	i	21µM	nt	?	i[12.3 µM]
O=C(NCCSSCCNC(=O)c1ccccc1)c1ccccc1	nt	?	16µM	i	18µM	nt
CCCCCCCCN1C(=O)[C@H](CC(=O)NCCc2ccccc2OC)C[C@@]2(C(=O)OC)CC(C)(C)CC=C12	nt	nt	?	i	20.6µM	nt
COc1cc(CN2CCN(Cc3ccccc3C(F)(F)F)CC2)cc(OC)c1OC	i	i	25.9µM	i	?	nt
O=C(Oc1cc(Cl)cc(Cl)c1)c1cnc2n(c1=O)CCS2	i	i	i	i	i	i
COc1ccccc1NC(=O)CN1C(=O)NC2(CCCc3ccccc32)C1=O (stereo not given)	i	i	i	i	i	i
CC(=O)N1CCN(Cc2nc3ccc(Cl)cc3n2CCO)CC1	i	i	i	i	i	nt
Cn1cccc1C(=O)N1CCC2(CC1)CN(C(c1ccccc1)c1ccccc1)C2	i	i	12µM	nt	?	nt
COc1ccc(Br)cc1Cn1nnc(C(=O)Nc2ccc3c(c2)OCCO3)c1N	i	i	25.9µM	i	?	i
CN1CCN(C(=S)NC(=O)/C=C/c2ccccc2Cl)CC1	i	i	i	i	i	i
COc1ccc(NC(=O)N2CCc3c([nH]c4ccc(OC)cc34)C2c2ccc(OC)cc2)cc1 (stereo not given)	i	i	21µM	nt	?	i
O=C(c1cc2cc(Cl)ccc2o1)N1CCCC1	i	i	i	i	i	i

Screens (PubChem)
